Compound activity from PubChem BioAssay.
Sampled rows, rich in hits. Any-hit rate of the full collection: about 2.9%.
a7 integrin act: qHTS for Activators of Integrin-Mediated Alleviation for Muscular Dystrophy; alpha7betagal myoblasts, beta-gal FDG fluorescence, 48 h; Potency, µM (doses to about 38.3 µM), for inactives: at the top dose activation, hits mostly activators; 350,000 tested, 0.064% active; AID 624291, 2012;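 further: potency means the concentration at half of the fitted maximal effect; 100% = response of the positive control SU9516; nearly all actives have a fitted effect of over 60% in size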
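alpha7betagal+/- myoblasts (passage 13, 250/well) treated 48 h at 37C with compounds at 1:260 dilution of DMSO stock. Lysed, then beta-galactosidase activity read as FDG fluorescence (ex 480/em 540) after 30 min, with pre-read for autofluorescence.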
B2AR arrestin: qHTS assay of beta-arrestin-biased ligands of beta2-adrenergic receptor | Beta-2 adrenergic receptor (Homo sapiens), P07550 | beta-arrestin recruitment to beta2AR, cell-based reporter | Potency, µM (highest dose often 46.1 µM), for inactives: top-dose activation, most hits filed as activators | 330,000 tested, 0.02% active | AID 492947, 2010;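 further: potency means the concentration at half of the fitted maximal effect; 0% = DMSO controls and full agonism = EC100 isoproterenol or metaproterenol; nearly all actives have a fitted effect of over 65% in size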
IDH1 R132H inh: qHTS for Inhibitors of mutant isocitrate dehydrogenase 1 (IDH1): qHTS; Isocitrate dehydrogenase [NADP] cytoplasmic (Homo sapiens), O75874; IDH1-R132H enzyme, NADPH consumption, diaphorase/resazurin fluorescence; Potency, µM (titrated, usually from 76.6 µM), without a hit: at the highest dose activity change, negative = inhibition, most hits filed as inhibitors; 390,000 tested, 0.093% active; further: potency means the concentration at half of the fitted maximal effect; on the % scale 0 is the no-effect control and ±100 the full control effect; nearly all actives have a fitted effect of over 65% in size
Target sequence (O75874 whole entry R132H, stated change not applied): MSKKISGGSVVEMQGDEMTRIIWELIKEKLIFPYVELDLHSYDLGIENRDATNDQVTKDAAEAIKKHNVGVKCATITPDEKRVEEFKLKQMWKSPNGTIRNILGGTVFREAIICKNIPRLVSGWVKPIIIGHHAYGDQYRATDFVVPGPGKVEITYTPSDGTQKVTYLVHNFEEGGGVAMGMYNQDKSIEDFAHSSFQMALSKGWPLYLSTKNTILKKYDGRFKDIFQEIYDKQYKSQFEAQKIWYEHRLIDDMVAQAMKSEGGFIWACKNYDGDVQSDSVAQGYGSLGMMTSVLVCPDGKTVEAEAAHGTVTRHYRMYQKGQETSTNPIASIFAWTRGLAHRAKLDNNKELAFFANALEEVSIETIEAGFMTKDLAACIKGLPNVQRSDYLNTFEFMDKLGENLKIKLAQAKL
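IDH1-R132H (0.5 ug/mL) preincubated 30 min with compound, then NADPH (0.016 mM) and alpha-KG (2 mM) added; 80 min at RT, pH 7.5. Remaining NADPH coupled via diaphorase/resazurin to fluorescence (540/590 nm); concentration-response curves normalized to no-enzyme control.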
D3 antag: qHTS of D3 Dopamine Receptor Antagonist: qHTS; AID 652054, 2013; 360,000 tested, 2.5% active; D(3) dopamine receptor (Homo sapiens), P35462; D3R cells, DiscoveRx beta-arrestin luminescence, antagonist mode; active compounds read low; max response, negative = inhibition, %; in the data active means max response below about -50%; inconclusive means no clear call, values can overlap the other calls; further: on the % scale 0 is the no-effect control and ±100 the full control effect
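Cells expressing the human receptor were seeded at 1500 cells/well, incubated overnight at 37 degrees C in 5% CO2, then exposed to library compounds with dopamine controls for 90 minutes at 37 degrees C before luminescent detection.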
DRD3 agonist: qHTS of D3 Dopamine Receptor Agonist: qHTS. max activation, %. D3R DiscoveRx beta-arrestin cells, luminescence, 90 min. D(3) dopamine receptor (Homo sapiens), P35462. 410,000 tested, 0.58% active; in the data active means max activation above about 30%; further: 0% is about no effect
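Agonist mode: compounds and dopamine controls were applied to plated cells for 90 min at 37 degrees C after an overnight attachment at 1500 cells/well. Luminescent read-out followed 30 - 60 minutes at room temperature with DiscoveRx detection reagent.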
The depositor's hits bear a star; ? = inconclusive; . = no result shown; ! = not confirmed by another sample. Unless noted, the call rests on the fitted dose curve; in most records, active means well fitted curve in the direction sought with a large enough effect; inconclusive means small, poorly fitted or top-dose-only effect, or another doubt; inactive means no such curve, though single readings can be large; an effect the other way counts as inactive or inconclusive.

SMILES	a7 integrin act	B2AR arrestin	IDH1 R132H inh	D3 antag	DRD3 agonist
Cc1oc2cc3oc(=O)c(CCC(=O)NC4CC4)c(C)c3cc2c1C	-17%	5%	4%	78	79*
CC1=NN(C(N)=S)C(=O)C1N=Nc1ccc(F)cc1 (configuration not stated)	-7%	2.5µM*	-14%	-3	-3
Oc1ccc(N=Nc2ccc3c(c2)OCCO3)c2ncccc12	9%	-1%	5%	-66*	-24
Cc1ccc(C)c(S(=O)(=O)Nc2cc(SCC(=O)O)c(O)c3ccccc23)c1	-12%	-1%	1%	?	-8
O=C(O)c1cc(=O)c2c3nc4ccccc4oc-3cc(=O)c2[nH]1	.	.	.	.	-3
CCSc1nc2c(c(=O)n(C)c(=O)n2C)n1Cc1ccc(Cl)cc1	25%	.	-1%	1	-1
CC(C)(C)c1ccc(C(=O)Nc2ccc(C(=O)OCc3cc(=O)n4ccsc4n3)cc2)cc1	.	.	-1%	.	26
c1ccc(C(O[C@H]2CCCN(CCc3ccc4c(c3)OCO4)C2)c2ccccc2)cc1	.	.	.	.	-25
O=C(NCCc1csc(-c2cccc(F)c2)n1)c1ccccc1C(F)(F)F	.	.	3%	.	0
C#CCN(C[C@@H]1[C@@H](OC(=O)NCC2CCCCC2)[C@@H](OC(=O)NCC2CCCCC2)Cn2c(=O)ccc(=O)n21)S(=O)(=O)c1ccc(C)cc1	-64%	.	11%	-81*	-7
CC(=O)Nc1ccc(NCc2cccs2)cc1	?	0%	-5%	-14	-4
COc1ccc(OC)c(CNC(=O)C2CCCCN2S(=O)(=O)c2ccc(F)cc2)c1 (configuration not stated)	.	.	-7%	.	-13
Cc1nn(-c2ccc(C(=O)N3CCN(S(=O)(=O)c4ccccc4C(F)(F)F)CC3)cc2)c(C)c1Cl	?	4%	-16%	2	112*
CC(C)(C)OC(=O)N1CCC(c2c(C(=O)NCCN3CCC(Cc4ccccc4)CC3)cnn2-c2cccc(Cl)c2)CC1	.	.	4%	.	-31
COc1ccccc1C(NC(=O)C1CCN(CCc2ccc(Br)cc2)CC1)c1ccccn1 (configuration not stated)	.	.	.	?	-14
Cc1ccc(-c2noc(CNC(=O)c3ccc(C)c(Cl)c3)n2)cc1	.	.	15%	.	-6
O=C(c1cccc(Cl)c1)N1CCN(Cc2c[nH]c3ccccc23)CC1	1%	0%	7%	1	-4
COc1ccc(Sc2ccc(-c3nc4cnccn4c3NC3CCCCC3)cc2OC)cc1	4%	0%	0%	49	46*
CC(=O)c1sc2nc(-c3ccc(C)cc3)c3c(c2c1N)CCCC3	6%	-1%	0%	68	52*
CCOC(=O)C(=CNc1cc(C)ccc1C)C(=O)OCC	-25%	0%	2%	113	19
CN1CCN(c2ccccc2/C=N/NC(=O)c2cccnc2)CC1	10%	0%	4%	-50*	-18
COc1cc(-c2nc3ccc(C)cn3c2NCc2ccccc2)ccc1SC1CCCCC1	-34%	0%	10%	93	24
Cc1ccc(NCc2nnc(SCCN3CCCCC3)n2CC2CCCO2)cc1Cl (configuration not stated)	0%	0%	6%	-51*	-8
O=S(=O)(CCNCc1ccccc1)NC1CCCCC1	2%	.	14%	-50*	-41
CC1/C(=N/O)C(CN(C)C)C2CC1C2(C)C (configuration not stated)	-3%	0%	0%	-69*	3
SMILES	a7 integrin act	B2AR arrestin	IDH1 R132H inh	D3 antag	DRD3 agonist
CCS(=O)(=O)N1CCN(c2ccc([N+](=O)[O-])c(NCC3CCCO3)c2)CC1 (configuration not stated)	10µM*	-1%	1%	-18	-12
O=c1oc2ccccc2c(Nc2cccc(O)c2)c1[N+](=O)[O-]	9%	0%	6%	-81*	-3
C=C1C(=O)O[C@H]2[C@H]1CC/C(C)=C\CC[C@@]1(C)O[C@@H]21	.	.	.	.	-10
OC1CC2CCC(C1)N2CCCN1c2ccccc2Sc2ccc(Cl)cc21 (configuration not stated)	-73%	.	-7%	-102*	-16
CCOc1ccc(Nc2nc(-c3cccc(Cl)c3)c3c(n2)-c2ccccc2OC3)cc1	.	.	2%	.	0
OCCN1CCN(CC/C=C2/c3ccccc3CSc3ccccc32)CC1	-48%	.	5%	-105*	-22
O=c1[nH]c(=S)[nH]cc1Oc1ccc(Br)cc1Br	15%	.	-4%	-5	9
COc1ccc(Br)cc1CNC(=O)CN1CCSc2ccccc21	.	.	18%	.	8
CCOC(=O)C1(CCOc2ccccc2)CCN(Cc2ccc(OC)cc2)CC1	?	.	2%	-72*	-12
O=C(COC(=O)C1(c2ccccc2F)CCCC1)NC1CCS(=O)(=O)C1 (configuration not stated)	4%	0%	8%	-62*	-5
OCC1(CCc2ccccc2)CCCN(CCCc2ccccc2)C1 (configuration not stated)	-26%	0%	9%	-70*	-22
Cc1ccc(OCCCCN2CCCCC2)cc1	-40%	-1%	-4%	-13	-6
OCC(CBr)(CBr)CBr	.	0%	25%	-54*	-5
CCOC(=O)C1CCN(Cc2ccc(C(=O)OC)cc2)CC1	5%	?	-6%	-53*	-33
CN(C)CCN1CCN(C(c2cc3ccccc3o2)c2nnnn2C(C)(C)C)CC1 (configuration not stated)	.	.	.	0	-4
O=C(Cn1nc(-c2ccccc2)ccc1=O)NCCN1CCN(c2cccc(Cl)c2)CC1	-7%	-1%	1%	-60*	-31
Cc1cccc(N(CC(=O)NC(C)c2ccccc2)S(=O)(=O)c2ccccc2)c1C (configuration not stated)	.	.	3%	.	-6
CSCC[C@H](NC(=O)c1cccc([N+](=O)[O-])c1C)c1nc2ccccc2[nH]1	0%	0%	0%	?	-9
CC1CCN(CCOc2ccc(Cl)c(Cl)c2)CC1	6%	1%	16%	-51*	1
CC1CC(O)CC(C)(C)C1 (configuration not stated)	.	.	.	.	0
COc1ccccc1N1C(N)=NC(N)=NC1(C)C	?	0%	19%	-53*!	-11
COc1ccc(CNC(=O)c2cnn(-c3ccccc3)c2-n2cccc2)cc1OC	.	.	-2%	.	-6
